The values below come from PubChem BioAssay (NCI).

Compounds without any hit were thinned out: in the full panel of roughly 79,000, 15% have a hit. Unmarked numbers belong to inactive results. Calls of active or inactive are those of the source. No stated cut-off is given here; in the data, active means growth inhibition above about 70%; inactive means the rest.

The nature of test [1]: NCI Yeast Anticancer Drug Screen. Data for the rad50 strain (AID 155).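 Further: 0% = growth of vehicle-only cultures of the same strain.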 The settings on record: S. cerevisiae rad50 strain growth inhibition, stronger effect = higher value. In short, it runs like this:
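Growth of the mutant yeast was measured after compound exposure and referenced to vehicle-treated cultures.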

Test [2] in a line: NCI Yeast Anticancer Drug Screen. Data for the mec2-1 strain (AID 157). The settings on record: S. cerevisiae mec2-1 strain, stronger effect = higher value. In short, it runs like this: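 Mutant yeast (mec2-1) grown with compound; growth inhibition relative to vehicle control reported.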
Test [3] is described as follows: NCI Yeast Anticancer Drug Screen. Data for the sgs1 mgt1 strain (AID 161).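 Further: 0% = growth of cultures given vehicle only.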 As to conditions: S. cerevisiae sgs1 mgt1 strain, stronger effect = higher value. In short, it runs like this:
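Compounds are added to genetically altered yeast, and growth is compared with cultures given vehicle alone to give percent inhibition.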

The nature of test [4]: NCI Yeast Anticancer Drug Screen. Data for the cln2 rad14 strain (AID 165).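 Further: 0% = growth equal to vehicle treated cultures.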 The settings on record: S. cerevisiae cln2 rad14 strain, stronger effect = higher value. The essentials: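 Readout is yeast growth inhibition versus vehicle-treated controls, using a strain with cln2 and rad14 alterations exposed to compound.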
The nature of test [5]: NCI Yeast Anticancer Drug Screen. Data for the bub3 strain (AID 167). The settings on record: S. cerevisiae bub3 mutant strain, stronger effect = higher value. In short, it runs like this:
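Whole-cell yeast assay. The mutant strain was incubated with compounds, and growth inhibition was determined by comparison with vehicle-treated cells.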

The nature of test [6]: NCI Yeast Anticancer Drug Screen. Data for the mlh1 rad18 strain (AID 175). The settings on record: S. cerevisiae mlh1 rad18 strain growth inhibition, stronger effect = higher value. In short, it runs like this: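 Genetically defined yeast (DNA repair-deficient) exposed to compounds; growth inhibition determined relative to vehicle.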
The mark [7] stands for this setting: at 5.0 µM (retest, dose inferred, filed as 0.5).
Setting [8] is: at 50.0 µM (retest, dose inferred, filed as 5.0).

Consider `C[N+](C)([O-])CCC=C1c2ccccc2CCc2ccccc21`, for which the growth inhibition was 10% in test [1] (setting [7]); 46% in test [1] (setting [8]); 62.5% in test [1] (at 50.0 µM); 12% in test [2] (setting [7]); 9% in test [2] (setting [8]); 28.4% in test [2] (at 50.0 µM). The growth inhibition is -2% in test [3] (setting [7]); 33% in test [3] (setting [8]); 7.75% in test [3] (at 50.0 µM); -20% in test [4] (setting [7]); 21% in test [4] (setting [8]); 12.5% in test [4] (at 50.0 µM). Moreover, the growth inhibition was 3% in test [5] (setting [7]); 33% in test [5] (setting [8]); 73.5% (active) in test [5] (at 50.0 µM); 4% in test [6] (setting [7]); 33% in test [6] (setting [8]); 33.5% in test [6] (at 50.0 µM).
In the case of `CCOC(=O)/C=C(\C)c1ccc([N+](=O)[O-])cc1`, the growth inhibition in test [1] (setting [7]) was -158%; in test [1] (setting [8]) it was -127%; in test [1] (at 50.0 µM), 36.1%; in test [2] (setting [7]), -49%; in test [2] (setting [8]) it was -51%; in test [2] (at 50.0 µM), -17.3%. The growth inhibition in test [3] (setting [7]) was -65%; in test [3] (setting [8]) it was -57%; in test [3] (at 50.0 µM) it was -17.9%; in test [4] (setting [7]), -63%; in test [4] (setting [8]), -69%; in test [4] (at 50.0 µM) it was -94.7%. For the same compound, the growth inhibition is -63% in test [5] (setting [7]); -54% in test [5] (setting [8]); 17.1% in test [5] (at 50.0 µM); -153% in test [6] (setting [7]); -114% in test [6] (setting [8]); 3.95% in test [6] (at 50.0 µM).
Turning to `CN(C)CC(CN(C)C)C(=O)C1CCCCC1`, the growth inhibition was 25% in test [1] (setting [7]); 90% (active) in test [1] (setting [8]); 81.2% (active) in test [1] (at 50.0 µM); 2% in test [2] (setting [7]); 96% (active) in test [2] (setting [8]); 94.7% (active) in test [2] (at 50.0 µM). Moreover, the growth inhibition was -9% in test [3] (setting [7]); 71% (active) in test [3] (setting [8]); 76.8% (active) in test [3] (at 50.0 µM); 19% in test [4] (setting [7]); 89% (active) in test [4] (setting [8]); 10.3% in test [4] (at 50.0 µM). The growth inhibition was 7% in test [5] (setting [7]); 98% (active) in test [5] (setting [8]); 23.2% in test [5] (at 50.0 µM); 12% in test [6] (setting [7]); 95% (active) in test [6] (setting [8]); 96.6% (active) in test [6] (at 50.0 µM).
With `Cc1c2cc[n+]([O-])cc2c(C)c2c1oc1ccccc12`, the growth inhibition was 65% in test [1] (setting [7]); 99% (active) in test [1] (setting [8]); 50.5% in test [1] (at 50.0 µM); 34% in test [2] (setting [7]); 98% (active) in test [2] (setting [8]); 46.6% in test [2] (at 50.0 µM). The growth inhibition in test [3] (setting [7]) is 13%; in test [3] (setting [8]), 98% (active); in test [3] (at 50.0 µM), 42.4%; in test [4] (setting [7]), 23%; in test [4] (setting [8]) it was 99% (active); in test [4] (at 50.0 µM) it was 50.8%. Moreover, the growth inhibition in test [5] (setting [7]) is 32%; in test [5] (setting [8]), 99% (active); in test [5] (at 50.0 µM) it was 95.2% (active); in test [6] (setting [7]) it was 22%; in test [6] (setting [8]), 98% (active); in test [6] (at 50.0 µM), 55.1%.
As to `CCc1ccc(C)nc1`, the growth inhibition is -1% in test [1] (setting [7]); -3% in test [1] (setting [8]); 20.9% in test [1] (at 50.0 µM); 1% in test [2] (setting [7]); -1% in test [2] (setting [8]); 1.05% in test [2] (at 50.0 µM). Further, the growth inhibition was 3% in test [3] (setting [7]); 0% in test [3] (setting [8]); 1.1% in test [3] (at 50.0 µM); 0% in test [4] (setting [7]); 3% in test [4] (setting [8]); 0.85% in test [4] (at 50.0 µM). The growth inhibition in test [5] (setting [7]) was -2%; in test [5] (setting [8]), -5%; in test [5] (at 50.0 µM), 98.7% (active); in test [6] (setting [7]), 1%; in test [6] (setting [8]), -2%; in test [6] (at 50.0 µM), -1.05%.
As to `N#Cc1c(-c2ccc(Cl)c(Cl)c2)c(-c2ccc(Cl)c(Cl)c2)nn(CCO)c1=O`, the growth inhibition in test [1] (setting [7]) is 73% (active); in test [1] (setting [8]), 96% (active); in test [1] (at 50.0 µM) it was 97.8% (active); in test [2] (setting [7]), 44%; in test [2] (setting [8]), 98% (active); in test [2] (at 50.0 µM), 97.6% (active). For the same compound, the growth inhibition was 50% in test [3] (setting [7]); 97% (active) in test [3] (setting [8]); 97.5% (active) in test [3] (at 50.0 µM); 39% in test [4] (setting [7]); 95% (active) in test [4] (setting [8]); 96.8% (active) in test [4] (at 50.0 µM). Moreover, the growth inhibition in test [5] (setting [7]) is 43%; in test [5] (setting [8]), 97% (active); in test [5] (at 50.0 µM), 96.3% (active); in test [6] (setting [7]) it was 72% (active); in test [6] (setting [8]), 96% (active); in test [6] (at 50.0 µM), 97.5% (active).
With `CCOC(=O)C1CC(C(=O)OCC)C(=O)C1=O` (stereo not given), the growth inhibition was 45% in test [1] (setting [7]); 96% (active) in test [1] (setting [8]); 96.3% (active) in test [1] (at 50.0 µM); 27% in test [2] (setting [7]); 95% (active) in test [2] (setting [8]); 91% (active) in test [2] (at 50.0 µM). Also, the growth inhibition in test [3] (setting [7]) is 54%; in test [3] (setting [8]), 96% (active); in test [3] (at 50.0 µM), 43.6%; in test [4] (setting [7]) it was 28%; in test [4] (setting [8]), 97% (active); in test [4] (at 50.0 µM) it was 34.2%. Further, the growth inhibition in test [5] (setting [7]) was 44%; in test [5] (setting [8]) it was 97% (active); in test [5] (at 50.0 µM), 94% (active); in test [6] (setting [7]), 37%; in test [6] (setting [8]), 98% (active); in test [6] (at 50.0 µM), 47.9%.
With `O=C(O)Cc1ccc2c(c1O)C(=O)c1ccccc1C2=O`, the growth inhibition in test [1] (setting [7]) is 1%; in test [1] (setting [8]), 20%; in test [1] (at 50.0 µM), 89.3% (active); in test [2] (setting [7]) it was 0%; in test [2] (setting [8]) it was 31%; in test [2] (at 50.0 µM), 67.2%. Further, the growth inhibition in test [3] (setting [7]) is 1%; in test [3] (setting [8]), 28%; in test [3] (at 50.0 µM), 78.8% (active); in test [4] (setting [7]), -2%; in test [4] (setting [8]), 7%; in test [4] (at 50.0 µM) it was 57.5%. Also, the growth inhibition in test [5] (setting [7]) was 0%; in test [5] (setting [8]), 50%; in test [5] (at 50.0 µM), 65.9%; in test [6] (setting [7]) it was 0%; in test [6] (setting [8]), 29%; in test [6] (at 50.0 µM), 74.1% (active).
Regarding `CCCCCCCCCCCCCCCCNCCCN(C)CCCN`, the growth inhibition was -1% in test [1] (setting [7]); 98% (active) in test [1] (setting [8]); 88.5% (active) in test [1] (at 50.0 µM); -19% in test [2] (setting [7]); 98% (active) in test [2] (setting [8]); 93.5% (active) in test [2] (at 50.0 µM). The growth inhibition is 2% in test [3] (setting [7]); 97% (active) in test [3] (setting [8]); 93.3% (active) in test [3] (at 50.0 µM); -26% in test [4] (setting [7]); 97% (active) in test [4] (setting [8]); 92% (active) in test [4] (at 50.0 µM). Further, the growth inhibition in test [5] (setting [7]) is -26%; in test [5] (setting [8]), 97% (active); in test [5] (at 50.0 µM), 92.4% (active); in test [6] (setting [7]), -68%; in test [6] (setting [8]), 97% (active); in test [6] (at 50.0 µM), 90.3% (active).
In the case of `CCCOC(=O)C(S)C(S)C(=O)OCCC` (stereo not given), the growth inhibition in test [1] (setting [7]) is 23%; in test [1] (setting [8]), 50%; in test [1] (at 50.0 µM), 11.1%; in test [2] (setting [7]) it was 2%; in test [2] (setting [8]) it was 32%; in test [2] (at 50.0 µM), 2.15%. For the same compound, the growth inhibition in test [3] (setting [7]) was -16%; in test [3] (setting [8]), 53%; in test [3] (at 50.0 µM), 12.4%; in test [4] (setting [7]), 19%; in test [4] (setting [8]), 90% (active); in test [4] (at 50.0 µM), 40%. Further, the growth inhibition in test [5] (setting [7]) is 5%; in test [5] (setting [8]) it was 94% (active); in test [5] (at 50.0 µM), 26.8%; in test [6] (setting [7]), 2%; in test [6] (setting [8]) it was 75% (active); in test [6] (at 50.0 µM), 48.2%.
